# Laboratory results from PubChem BioAssay.
# The source made the active and inactive calls.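 The calls were made as follows, unless noted: active = mean z-score across replicates of 1.96 or higher in either the MELAS or the Rieske mutant cell line; inactive = the rest.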
# Columns and labels:
# [1] = sensitizers of A549 cells to miR-34 induction, primary screen, imaging, A549 dox-inducible miR-34, nuclei and caspase counts (AID 1347080;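 active = compounds whose cell count with miR-34 switched on is under 0.7 times the count with it off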); details: A549 miR-34 inducible, Hoechst nuclei count, 48 h
# [2] = survival rescue of mitochondrial mutant cells in low glucose, primary screen, MELAS cybrids, Rieske KO mouse fibroblasts, CellTiter-Glo (AID 1508586);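 also: z relative to plate mean and SD of compound and empty wells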
# [3] = stronger effect = lower value, cell number ratio, induced over uninduced
# [4] = measured here: relative caspase fold change +Dox/-Dox
# [5] = measured here: total cells with miR-34 induction, stronger effect = lower value
# [6] = measured here: total cells without miR-34 induction
# [7] = MELAS cybrid survival, CellTiter-Glo 48 h, stronger effect = higher value
# [8] = Rieske KO mouse fibroblast survival, CellTiter-Glo 72 h
# Also: test concentration not given here.
Structure (SMILES),"fold change [1, 3]","fold change [1, 4]","cell count [1, 5]","cell count [1, 6]","z-score [2, 7]","z-score [2, 8]"
Nc1nc(=O)n(C2CSC(CO)O2)cc1F (stereo not drawn),0.88 (inactive),0.906,7840,8920,-0.288 (inactive),0.564
O=C(C=Cc1cccc(S(=O)(=O)Nc2ccccc2)c1)NO,0.967 (inactive),0.71,1120,1160,0.973 (inactive),1.18
CC(C)(Oc1ccc(Cl)cc1)C(=O)OCCOC(=O)c1cccnc1,0.919 (inactive),0.391,8570,9330,-0.212 (inactive),-0.266
C#C[C@@]1(OC(C)=O)CC[C@H]2[C@@H]3CCC4=CC(OC(C)=O)CC[C@@H]4[C@@H]3CC[C@@]21C (stereo partly drawn),0.978 (inactive),0.478,8080,8260,-0.279 (inactive),-0.148
CCCCc1ncc(C=C(Cc2cccs2)C(=O)O)n1Cc1ccc(C(=O)O)cc1,0.858 (inactive),0.882,8440,9840,-0.00421 (inactive),-0.115
O=C(C=CC=Cc1ccc2c(c1)OCO2)N1CCCCC1,1 (inactive),0.989,9240,9240,-0.417 (inactive),0.823
O=C(C=Cc1ccccc1)NC(NC(=S)Nc1cccc2cccnc12)C(Cl)(Cl)Cl (stereo not drawn),0.979 (inactive),0.343,6780,6920,-0.276 (inactive),0.21
CC(C)N(CCCNC(=O)Nc1ccc(C(C)(C)C)cc1)CC1OC(n2cc(Br)c3c(N)ncnc32)C(O)C1O (stereo not drawn),0.844 (inactive),1.16,7150,8480,-0.128 (inactive),-0.178
Cc1onc(-c2c(Cl)cccc2Cl)c1C(=O)NC1C(=O)N2C1SC(C)(C)C2C(=O)O (stereo not drawn),0.869 (inactive),0.56,8500,9780,-0.165 (inactive),-0.146
CC(C)CN(CC(O)C(Cc1ccccc1)NC(=O)OC1CCOC1)S(=O)(=O)c1ccc(N)cc1 (stereo not drawn),0.88 (inactive),0.898,7780,8840,-0.312 (inactive),0.463
O=C(CCCCCCC(=O)Nc1ccc(C2OC(CSc3nc(-c4ccccc4)c(-c4ccccc4)o3)CC(c3ccc(CO)cc3)O2)cc1)NO (stereo not drawn),0.92 (inactive),0.644,6200,6750,-0.366 (inactive),1.07
CN1[C@@H]2CC[C@@H]1CC(OC(=O)C(O)c1ccccc1)C2 (stereo partly drawn),0.924 (inactive),0.78,8330,9020,-0.279 (inactive),-0.173
COC1C[C@H]2CCC(C)[C@@](O)(O2)C(=O)C(=O)N2CCCC[C@H]2C(=O)OC(C(C)CC2CCC(OP(C)(C)=O)C(OC)C2)CC(=O)C(C)C=C(C)C(O)C(OC)C(=O)C(C)CC(C)C=CC=CC=C1C (stereo partly drawn),1.07 (inactive),0.835,4570,4270,0.709 (inactive),1.92
CCCC(NC(=O)C1[C@H]2CCC[C@H]2CN1C(=O)C(NC(=O)C(NC(=O)c1cnccn1)C1CCCCC1)C(C)(C)C)C(=O)C(=O)NC1CC1 (stereo partly drawn),0.872 (inactive),1.37,5460,6260,-0.469 (inactive),0.214
O=C(Nc1ccccc1)Nc1ccc(-c2ccc(C(=O)C3CCCC3C(=O)O)cc2)cc1 (stereo not drawn),0.846 (inactive),0.729,9210,10900,-0.239 (inactive),0.453
CC(C)Oc1ccc(C(=O)NC(CNC(=O)CN(C)C)Cc2ccc(-c3cn4cccc(C(C)O)c4n3)cc2)cc1Cl (stereo not drawn),1 (inactive),0.389,1600,1590,1.36 (inactive),-2.78
CCNC(=O)C1OC(n2cnc3c(N)nc(NCCc4ccc(CCC(=O)O)cc4)nc32)C(O)C1O (stereo not drawn),1.01 (inactive),0.733,7450,7360,0.177 (inactive),-0.329
CC1(C)CCC[C@@]2(C)[C@H]3CC(=O)O[C@]3(C)CC[C@@H]12,0.913 (inactive),0.659,9360,10200,-0.354 (inactive),1.06
CS(=O)(=O)c1ccc(C(O)C(CF)NC(=O)C(Cl)Cl)cc1 (stereo not drawn),0.937 (inactive),0.642,8270,8820,0.0143 (inactive),-0.0314
CCC(C)(C)C(=O)OC1CC(C)C=C2C=CC(C)C(CC[C@@H]3CC(O)CC(=O)O3)[C@H]21 (stereo partly drawn),1.33 (inactive),0.766,2960,2220,1.26 (inactive),-1.5
CC1(C)S[C@H]2C(NC(=O)C(N)c3ccc(O)cc3)C(=O)N2C1C(=O)O (stereo partly drawn),1.01 (inactive),0.573,8190,8150,-0.00212 (inactive),-0.0136
O=C(CS(=O)Cc1ccco1)NCC=CCOc1cc(CN2CCCCC2)ccn1 (stereo not drawn),0.878 (inactive),0.735,8120,9240,-0.242 (inactive),-0.613
CC1(C)O[C@@H]2C[C@H]3[C@@H]4C[C@@H](F)C5=CC(=O)C=C[C@]5(C)[C@]4(F)C(O)C[C@]3(C)[C@@]2(C(=O)CO)O1 (stereo partly drawn),0.861 (inactive),0.94,5980,6950,-0.367 (inactive),-0.28
